PubChem BioAssay (NCI)
The panel holds about 79,000 compounds, 15% with a hit somewhere; the sample as a whole holds those more often. Activity calls are given as the source filed them. Rule as the data show it: active = growth inhibition above about 70%; inactive = the rest.

Key:
[1] = NCI Yeast Anticancer Drug Screen. Data for the rad52 strain (AID 147);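 also: 0% = growth of vehicle-treated control cultures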; settings: S. cerevisiae rad52 mutant growth inhibition, active compounds read high
Summary of the method: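 Growth of repair-deficient yeast cells was compared between compound-treated and vehicle-treated cultures to give percent inhibition.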

[2] = NCI Yeast Anticancer Drug Screen. Data for the rad50EPP+ strain (AID 151);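 also: 0% = growth of vehicle-treated control cultures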; settings: S. cerevisiae rad50 mutant strain, active compounds read high
Summary of the method: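 Measured: growth inhibition of rad50EPP+ yeast. Reference: vehicle-treated controls. Screen uses strains with defined genetic alterations in DNA damage repair or cell cycle control.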

[3] = NCI Yeast Anticancer Drug Screen. Data for the mgt1 strain (AID 153); settings: S. cerevisiae mgt1 mutant growth inhibition, active compounds read high
Summary of the method: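 Compounds were applied to mgt1 mutant yeast, and growth was then compared against vehicle-treated control cultures to give percent inhibition.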

[4] = NCI Yeast Anticancer Drug Screen. Data for the rad50 strain (AID 155);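 also: 0% = growth of vehicle-only cultures of the same strain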; settings: S. cerevisiae rad50 strain growth inhibition, active compounds read high
Summary of the method: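 Cells are treated with compound, grown, and their growth is then scored against vehicle-only cultures of the same repair-deficient yeast strain.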

[5] = NCI Yeast Anticancer Drug Screen. Data for the mec2-1 strain (AID 157); settings: S. cerevisiae mec2-1 strain, active compounds read high
Summary of the method: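 Compounds were applied to mec2-1 yeast cells. Their growth was then compared with that of vehicle-treated cultures to give growth inhibition.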

[6] = NCI Yeast Anticancer Drug Screen. Data for the rad14 strain (AID 159);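 also: 0% = growth of vehicle-treated control cultures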; settings: S. cerevisiae rad14 strain growth inhibition, active compounds read high
Summary of the method: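 Readout: yeast growth inhibition, referenced to vehicle-only cultures. Strain bears a defined alteration in DNA damage repair.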

[7] = NCI Yeast Anticancer Drug Screen. Data for the sgs1 mgt1 strain (AID 161);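 also: 0% = growth of cultures given vehicle only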; settings: S. cerevisiae sgs1 mgt1 strain, active compounds read high
Summary of the method: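 This yeast growth screen uses a strain with defined DNA-repair lesions; compound-treated growth is compared with vehicle-treated growth.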

[8] = NCI Yeast Anticancer Drug Screen. Data for the CLN2oe strain (AID 163);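 also: 0% = growth of vehicle-only control cultures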; settings: S. cerevisiae CLN2oe strain, active compounds read high
Summary of the method: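 Cells of an engineered yeast line with disturbed cell-cycle regulation are treated with compound. Inhibition of growth is then calculated relative to the vehicle-treated reference.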

[9] = NCI Yeast Anticancer Drug Screen. Data for the cln2 rad14 strain (AID 165);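 also: 0% = growth equal to vehicle treated cultures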; settings: S. cerevisiae cln2 rad14 strain, active compounds read high
Summary of the method: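 Strain: cln2 rad14 yeast, altered in cell cycle control and DNA damage repair. Read-out: growth inhibition vs vehicle.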

[10] = NCI Yeast Anticancer Drug Screen. Data for the bub3 strain (AID 167); settings: S. cerevisiae bub3 mutant strain, active compounds read high
Summary of the method: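 Part of a panel of yeast mutants defective in DNA damage repair or cell cycle regulation. Each strain is grown with compound, and inhibition is calculated relative to solvent-treated cultures.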

[11] = NCI Yeast Anticancer Drug Screen. Data for the wt2 strain (AID 169);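 also: 0% = growth of vehicle-treated yeast cultures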; settings: S. cerevisiae wt2 strain growth inhibition, active compounds read high
Summary of the method: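 Growth of compound-treated yeast is measured and expressed as inhibition relative to vehicle-only controls.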

[12] = NCI Yeast Anticancer Drug Screen. Data for the mlh1 strain (AID 171);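 also: 0% = growth of vehicle-treated control cultures of the same strain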; settings: S. cerevisiae mlh1 strain growth inhibition, active compounds read high
Summary of the method: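 Test agents were incubated with yeast bearing a defined DNA damage repair or cell cycle control alteration; values are growth inhibition normalised to vehicle-treated cultures.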

[13] = NCI Yeast Anticancer Drug Screen. Data for the sgs1 strain (AID 173);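 also: 0% = growth of vehicle-only control cultures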; settings: S. cerevisiae sgs1 mutant, active compounds read high
Summary of the method: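 Strain with an altered DNA repair or cell cycle pathway exposed to compound. Growth then measured. Value = inhibition versus vehicle control.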

[14] = NCI Yeast Anticancer Drug Screen. Data for the mlh1 rad18 strain (AID 175); settings: S. cerevisiae mlh1 rad18 strain growth inhibition, active compounds read high
Summary of the method: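 A repair-deficient yeast strain is exposed to test compound, and growth is scored relative to vehicle-treated controls.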

[15] = NCI Yeast Anticancer Drug Screen. Data for the rad18 strain (AID 177); settings: S. cerevisiae rad18 mutant growth inhibition, active compounds read high
Summary of the method: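 DNA-repair-defective yeast; compound treatment; growth inhibition scored against vehicle.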

[16] = at 5.0 µM (retest, dose inferred, filed as 0.5)
[17] = at 50.0 µM (retest, dose inferred, filed as 5.0)

Measured: growth inhibition

CCCCCCCCCCCCCCCCCCN(C)CC(COP(=O)([O-])OCC[N+](C)(C)C)OC (stereo not drawn)
active: [1]; at 11.0 µM 97% | [1]; at 33.0 µM 98% | [1]; at 100.0 µM 98% | [2]; at 11.0 µM 98% | [2]; at 33.0 µM 98% | [2]; at 100.0 µM 98% | [3]; at 11.0 µM 97% | [3]; at 33.0 µM 99% | [3]; at 100.0 µM 98% | [4]; at 11.0 µM 98% | [4]; at 33.0 µM 98% | [4]; [17] 98% | [4]; at 50.0 µM 88.2% | [4]; at 100.0 µM 98% | [5]; at 11.0 µM 94% | [5]; at 33.0 µM 99% | [5]; [17] 99% | [5]; at 50.0 µM 93.4% | [5]; at 100.0 µM 99% | [6]; at 11.0 µM 98% | [6]; at 33.0 µM 99% | [6]; at 100.0 µM 99% | [7]; [16] 78% | [7]; [17] 99% | [7]; at 50.0 µM 91.1% | [8]; at 11.0 µM 96% | [8]; at 33.0 µM 98% | [8]; at 100.0 µM 98% | [9]; [17] 98% | [9]; at 50.0 µM 89.8% | [10]; at 11.0 µM 98% | [10]; at 33.0 µM 98% | [10]; [17] 99% | [10]; at 50.0 µM 90% | [10]; at 100.0 µM 98% | [11]; at 100.0 µM 98% | [12]; at 11.0 µM 98% | [12]; at 33.0 µM 99% | [12]; at 100.0 µM 99% | [13]; at 11.0 µM 97% | [13]; at 33.0 µM 99% | [13]; at 100.0 µM 99% | [14]; [17] 98% | [14]; at 50.0 µM 89.5% | [15]; at 11.0 µM 98% | [15]; at 33.0 µM 98% | [15]; at 100.0 µM 98%
inactive: [1]; at 1.2 µM -14% | [1]; at 3.7 µM -24% | [2]; at 1.2 µM -4% | [2]; at 3.7 µM 43% | [3]; at 1.2 µM 21% | [3]; at 3.7 µM 32% | [4]; at 1.2 µM 8% | [4]; at 3.7 µM 18% | [4]; [16] 17% | [5]; at 1.2 µM 13% | [5]; at 3.7 µM 18% | [5]; [16] 11% | [6]; at 1.2 µM 2% | [6]; at 3.7 µM 4% | [8]; at 1.2 µM 15% | [8]; at 3.7 µM 6% | [9]; [16] 22% | [10]; at 1.2 µM 9% | [10]; at 3.7 µM -8% | [10]; [16] 33% | [11]; at 1.2 µM -1% | [11]; at 3.7 µM 0% | [11]; at 11.0 µM -17% | [11]; at 33.0 µM 60% | [12]; at 1.2 µM 5% | [12]; at 3.7 µM 11% | [13]; at 1.2 µM -15% | [13]; at 3.7 µM -1% | [14]; [16] 7% | [15]; at 1.2 µM -6% | [15]; at 3.7 µM 11%
